Measured values: PubChem BioAssay (Tox21)
Records with an inconclusive call do not appear. Calls of active or inactive are those of the source. Unless noted, the call rests on the fitted dose curve; in most records, active means well fitted curve in the direction sought with a large enough effect in the repeat runs; inconclusive means weak or mixed curves; inactive means no such curve, though single readings can be large; an effect the other way counts as inactive or inconclusive.

What was measured:
[1] = qHTS assay to identify aromatase inhibitors - cell viability counter screen (AID 743084);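 further: cells stimulated with testosterone during compound exposure; nearly all actives have a fitted effect of over 55% in size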; further: potency means the concentration at half of the fitted maximal effect
[2] = target: Aryl hydrocarbon receptor (Homo sapiens) (UniProt P35869); test: qHTS assay to identify small molecule that activate the aryl hydrocarbon receptor (AhR) signaling pathway (AID 743085); further: nearly all actives have a fitted effect of over 15% in size; further: potency means the concentration at half of the fitted maximal effect;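 on activation: HG2L7.5c1 human HepG2 liver cells with stably integrated DRE-driven firefly reporter; series mostly up to about 70 µM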
Chain of Aryl hydrocarbon receptor (Homo sapiens) (P35869 whole entry, looked up): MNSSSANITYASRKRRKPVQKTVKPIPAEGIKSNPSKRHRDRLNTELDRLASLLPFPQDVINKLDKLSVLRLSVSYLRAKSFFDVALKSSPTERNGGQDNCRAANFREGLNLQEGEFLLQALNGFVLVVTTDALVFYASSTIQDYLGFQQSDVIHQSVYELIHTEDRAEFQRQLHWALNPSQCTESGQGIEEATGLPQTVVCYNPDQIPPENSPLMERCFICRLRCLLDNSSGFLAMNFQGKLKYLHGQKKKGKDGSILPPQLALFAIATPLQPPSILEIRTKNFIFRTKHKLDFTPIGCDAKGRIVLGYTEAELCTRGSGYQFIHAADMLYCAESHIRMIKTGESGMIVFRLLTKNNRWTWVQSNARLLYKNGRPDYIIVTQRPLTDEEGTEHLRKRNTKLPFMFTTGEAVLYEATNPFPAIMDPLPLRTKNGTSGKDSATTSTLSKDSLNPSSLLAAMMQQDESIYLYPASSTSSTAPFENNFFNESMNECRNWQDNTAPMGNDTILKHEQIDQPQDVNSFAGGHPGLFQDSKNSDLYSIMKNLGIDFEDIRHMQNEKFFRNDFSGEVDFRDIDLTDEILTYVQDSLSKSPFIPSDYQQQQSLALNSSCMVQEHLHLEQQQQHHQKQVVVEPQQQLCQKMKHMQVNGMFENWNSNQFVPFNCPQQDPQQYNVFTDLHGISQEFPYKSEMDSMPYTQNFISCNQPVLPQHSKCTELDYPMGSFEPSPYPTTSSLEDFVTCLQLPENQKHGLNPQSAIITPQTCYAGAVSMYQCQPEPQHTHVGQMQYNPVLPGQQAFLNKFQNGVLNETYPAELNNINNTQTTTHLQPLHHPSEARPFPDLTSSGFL
In short: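 Luminescence (ONE-Glo) from a dioxin-responsive-element luciferase reporter in HG2L7.5c1 HepG2 cells after 24 hr compound exposure at 37C; viability measured by CellTiter-Fluor fluorescence beforehand.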

[3] = qHTS assay to identify small molecule that activate the aryl hydrocarbon receptor (AhR) signaling pathway - cell viability counter screen (AID 743086); further: nearly all actives have a fitted effect of over 45% in size; further: potency means the concentration at half of the fitted maximal effect
In short: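 HepG2-AhR-luc (HG2L7.5c1) cells, 4000/well, were preincubated 5 h at 37C, exposed to compound in qHTS format for 24 hr at 37C, then given CellTiter-Fluor for 30 min; viability was read as fluorescence in the reporter wells.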

[4] = qHTS assay for small molecule agonists of the antioxidant response element (ARE) signaling pathway - cell viability counter screen (AID 743203; calls by dose curve; further: nearly all actives have a fitted effect of over 55% in size; further: potency means the concentration at half of the fitted maximal effect)
In short: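 Cells (ARE-bla HepG2, 2,000/well) receive DMSO-dissolved compounds after a 5 hrs rest. Plates incubate 16 hrs at 37C/5% CO2. CellTiter-Glo luminescence is then recorded after 30 min at room temperature.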

[5] = qHTS assay to identify small molecule agonists of the peroxisome proliferator-activated receptor delta (PPARd) signaling pathway - cell viability counter screen (AID 743211); further: potency means the concentration at half of the fitted maximal effect; nearly all actives have a fitted effect of over 55% in size
In short: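 Viability was measured as CellTiter-Glo luminescence (30 min, room temperature) in the same wells as the beta-lactamase readout. GeneBLAzer PPARd UAS-bla HEK293H cells received compound after 5 h plating and were incubated 17 h at 37 C.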

[6] = target: Bile acid receptor (Homo sapiens) (UniProt Q96RI1); test: qHTS assay to identify small molecule antagonists of the farnesoid-X-receptor (FXR) signaling pathway (AID 743217; active means well fitted inhibition curve with a large enough effect in the signal ratio in the repeat runs, not every such curve was filed as active; the % refers to the signal ratio; further: potency means the concentration at half of the fitted maximal effect)
Chain of Bile acid receptor (Homo sapiens) (Q96RI1 whole entry, looked up): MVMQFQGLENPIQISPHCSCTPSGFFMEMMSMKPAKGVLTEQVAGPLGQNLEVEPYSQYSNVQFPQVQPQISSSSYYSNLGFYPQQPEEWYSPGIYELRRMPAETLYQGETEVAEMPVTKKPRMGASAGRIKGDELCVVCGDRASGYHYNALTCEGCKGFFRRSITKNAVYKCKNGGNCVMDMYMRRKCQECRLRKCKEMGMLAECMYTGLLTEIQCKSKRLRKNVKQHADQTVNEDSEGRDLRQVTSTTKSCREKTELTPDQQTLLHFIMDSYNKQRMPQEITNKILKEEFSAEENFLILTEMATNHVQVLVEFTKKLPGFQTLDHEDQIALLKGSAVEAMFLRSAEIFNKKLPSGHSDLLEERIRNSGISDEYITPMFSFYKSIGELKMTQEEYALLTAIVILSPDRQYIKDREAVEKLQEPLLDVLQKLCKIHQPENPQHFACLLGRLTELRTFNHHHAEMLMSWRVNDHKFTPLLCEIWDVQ
In short: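 Beta-lactamase reporter under UAS control in HEK 293T cells; compound exposure 16 h at 37 °C in the presence of chenodeoxycholic acid (50 uM final); signal from B/G FRET substrate after 2 h at room temperature.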

[7] = qHTS assay to identify small molecule agonists of the farnesoid-X-receptor (FXR) signaling pathway - cell viability counter screen (AID 743218); further: nearly all actives have a fitted effect of over 45% in size; further: potency means the concentration at half of the fitted maximal effect
In short: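 In GeneBLAzer FXR-UAS-bla HEK 293T cells, compounds act for 16 h at 37 C. Cell viability is then scored in the reporter wells by CellTiter-Glo, 30 min at RT, luminescence.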

[8] = target: Bile acid receptor (Homo sapiens) (UniProt Q96RI1); test: qHTS assay to identify small molecule agonists of the farnesoid-X-receptor (FXR) signaling pathway (AID 743220; active means well fitted activation curve with a large enough effect in the signal ratio in the repeat runs, not every such curve was filed as active; the % refers to the signal ratio)
In short: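 Beta-lactamase reporter under UAS control in GeneBLAzer FXR HEK 293T cells (5000/well) measured with LiveBLAzer FRET substrate after 2 h at room temperature. Compound exposure lasted 16 h at 37C.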

[9] = target: Vitamin D3 receptor (Homo sapiens) (UniProt P11473); test: qHTS assay to identify small molecule agonists of the vitamin D receptor (VDR) signaling pathway (AID 743222; calls by dose curve; further: potency means the concentration at half of the fitted maximal effect)
Chain of Vitamin D3 receptor (Homo sapiens) (P11473 whole entry, looked up): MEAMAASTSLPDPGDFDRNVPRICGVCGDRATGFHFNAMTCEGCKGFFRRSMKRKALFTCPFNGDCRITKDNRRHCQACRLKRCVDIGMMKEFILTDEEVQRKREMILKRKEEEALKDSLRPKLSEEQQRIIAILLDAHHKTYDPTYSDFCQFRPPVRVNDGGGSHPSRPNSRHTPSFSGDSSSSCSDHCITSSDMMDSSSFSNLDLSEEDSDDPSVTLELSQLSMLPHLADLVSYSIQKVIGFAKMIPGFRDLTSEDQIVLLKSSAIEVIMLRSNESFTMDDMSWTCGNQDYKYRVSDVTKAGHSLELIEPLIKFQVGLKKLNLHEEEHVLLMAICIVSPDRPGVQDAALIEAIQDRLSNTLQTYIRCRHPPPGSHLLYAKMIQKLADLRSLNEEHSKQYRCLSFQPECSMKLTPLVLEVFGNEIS
In short: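 Agonist activity measured in VDR-bla reporter cells. Exposure 16 h, 37C, 5% CO2; detection by B/G FRET substrate, 2 h RT.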

[10] = qHTS assay to identify small molecule antagonists of the peroxisome proliferator-activated receptor gamma (PPARg) signaling pathway - cell viability counter screen (AID 743194); further: nearly all actives have a fitted effect of over 55% in size; further: potency means the concentration at half of the fitted maximal effect
In short: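 PPARg-UAS-bla HEK293H cells were plated, rested 5 h at 37 C, then treated with compounds plus rosiglitazone (50 nM final) for 17 h at 37 C; viability was then read by CellTiter-Glo luminescence after 30 min at room temperature.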

[11] = qHTS assay to identify small molecule antagonists of the peroxisome proliferator-activated receptor delta (PPARd) signaling pathway - cell viability counter screen (AID 743213); further: nearly all actives have a fitted effect of over 50% in size; further: potency means the concentration at half of the fitted maximal effect
In short: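 CellTiter-Glo was added to PPARd-bla HEK293H wells following 17 h compound treatment in the presence of 300 nM L165041. Luminescence was recorded after 30 min at room temperature.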

[12] = target: Peroxisome proliferator-activated receptor delta (Homo sapiens) (UniProt Q03181); test: qHTS assay to identify small molecule antagonists of the peroxisome proliferator-activated receptor delta (PPARd) signaling pathway (AID 743215; active means well fitted inhibition curve with a large enough effect in the signal ratio in the repeat runs, not every such curve was filed as active; the % refers to the signal ratio;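 further: cells stimulated with agonist L165041 at 300 nM final during compound exposure; potency means the concentration at half of the fitted maximal effect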)
Chain of Peroxisome proliferator-activated receptor delta (Homo sapiens) (Q03181 whole entry, looked up): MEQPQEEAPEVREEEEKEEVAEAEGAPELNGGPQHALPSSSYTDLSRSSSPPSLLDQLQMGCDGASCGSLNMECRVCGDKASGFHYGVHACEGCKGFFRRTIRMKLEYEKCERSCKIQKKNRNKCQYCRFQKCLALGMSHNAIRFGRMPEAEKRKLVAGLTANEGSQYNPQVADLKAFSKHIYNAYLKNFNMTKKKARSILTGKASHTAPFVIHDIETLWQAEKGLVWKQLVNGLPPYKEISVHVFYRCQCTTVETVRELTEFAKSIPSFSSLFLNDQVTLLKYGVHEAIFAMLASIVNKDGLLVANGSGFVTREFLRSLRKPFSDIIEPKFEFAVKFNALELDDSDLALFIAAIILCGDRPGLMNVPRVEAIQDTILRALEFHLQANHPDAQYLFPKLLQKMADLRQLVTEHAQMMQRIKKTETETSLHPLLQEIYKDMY
In short: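 Antagonist-mode beta-lactamase reporter screen: HEK293H cells with UAS-bla under PPARd control, stimulated by 300 nM L165041 (final) alongside test compound for 17 h at 37 C, then FRET fluorescence after 2 h substrate incubation.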

[13] = qHTS assay to identify small molecule antagonists of the farnesoid-X-receptor (FXR) signaling pathway - cell viability counter screen (AID 743221; active means well fitted cell-killing curve with a large enough effect in the repeat runs, not every such curve was filed as active; further: nearly all actives have a fitted effect of over 50% in size; further: potency means the concentration at half of the fitted maximal effect)
In short: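 Cytotoxicity counter screen run in the FXR-bla reporter wells: HEK 293T cells exposed to compound with 50 uM (final) chenodeoxycholic acid for 16 h, 37 C, then viability measured by CellTiter-Glo luminescence after 30 min, room temperature.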

[14] = qHTS assay for small molecule activators of the heat shock response signaling pathway - cell viability counter screen (AID 743209); further: nearly all actives have a fitted effect of over 50% in size; further: potency means the concentration at half of the fitted maximal effect
In short: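 Quantitative HTS format, Tox21 10K library. HeLa cells carrying an HSE-driven beta-lactamase reporter were treated 5 h at 37 C, then assessed for viability by CellTiter-Glo luminescence.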

[15] = target: Peroxisome proliferator-activated receptor delta (Homo sapiens) (UniProt Q03181); test: qHTS assay to identify small molecule agonists of the peroxisome proliferator-activated receptor delta (PPARd) signaling pathway (AID 743212; calls by dose curve; further: potency means the concentration at half of the fitted maximal effect)
In short: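 GeneBLAzer PPARd UAS-bla HEK293H cells (beta-lactamase reporter under UAS control), plated and rested 5 h at 37 C, then exposed to compounds in DMSO at 37 C; LiveBLAzer B/G FRET substrate added, 2 h room temperature, fluorescence read.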

[16] = target: Peroxisome proliferator-activated receptor gamma (Homo sapiens) (UniProt P37231); test: qHTS assay to identify small molecule agonists of the peroxisome proliferator-activated receptor gamma (PPARg) signaling pathway (AID 743094; active means well fitted activation curve with a large enough effect in the signal ratio in the repeat runs, not every such curve was filed as active; the % refers to the signal ratio; further: potency means the concentration at half of the fitted maximal effect)
Chain of Peroxisome proliferator-activated receptor gamma (Homo sapiens) (P37231 whole entry, looked up): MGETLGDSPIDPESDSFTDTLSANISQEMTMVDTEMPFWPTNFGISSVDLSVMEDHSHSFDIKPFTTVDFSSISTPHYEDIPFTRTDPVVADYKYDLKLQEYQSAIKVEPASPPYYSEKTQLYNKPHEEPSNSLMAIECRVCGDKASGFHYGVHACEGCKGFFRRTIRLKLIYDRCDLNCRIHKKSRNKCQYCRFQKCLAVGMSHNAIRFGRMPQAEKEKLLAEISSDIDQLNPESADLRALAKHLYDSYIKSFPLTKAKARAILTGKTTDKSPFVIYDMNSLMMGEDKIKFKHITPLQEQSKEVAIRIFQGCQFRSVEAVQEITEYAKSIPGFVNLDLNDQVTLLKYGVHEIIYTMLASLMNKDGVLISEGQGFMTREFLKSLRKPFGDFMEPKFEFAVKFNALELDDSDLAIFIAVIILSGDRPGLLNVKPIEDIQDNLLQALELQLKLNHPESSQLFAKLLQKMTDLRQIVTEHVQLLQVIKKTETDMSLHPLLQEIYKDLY
In short: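 Stably transfected HEK293H cells (GeneBLAzer PPARg UAS-bla) were incubated with test substances for 17 h at 37C after a 5 h pre-incubation; beta-lactamase activity was then detected by FRET substrate fluorescence.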

[17] = qHTS assay for small molecule agonists of the antioxidant response element (ARE) signaling pathway (AID 743202; active means well fitted activation curve with a large enough effect in the signal ratio in the repeat runs, not every such curve was filed as active; the % refers to the signal ratio; further: potency means the concentration at half of the fitted maximal effect)
In short: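 Read-out: LiveBLAzer B/G FRET substrate fluorescence after 2 h at room temperature, following 16 h compound treatment at 37 C of HepG2 cells carrying an ARE-driven beta-lactamase reporter.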

[18] = target: Vitamin D3 receptor (Homo sapiens) (UniProt P11473); test: qHTS assay to identify small molecule antagonists of the vitamin D receptor (VDR) signaling pathway (AID 743223; active means well fitted inhibition curve with a large enough effect in the signal ratio in the repeat runs, not every such curve was filed as active; the % refers to the signal ratio; further: potency means the concentration at half of the fitted maximal effect)
In short: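 Antagonist mode: compound added to VDR-bla cells alongside agonist 1alpha,25-dihydroxyvitamin D3 (3 nM final), incubation 16 h at 37C. Read-out is LiveBLAzer FRET fluorescence, 2 h at room temperature.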

[19] = target: Peroxisome proliferator-activated receptor gamma (Homo sapiens) (UniProt P37231); test: qHTS assay to identify small molecule antagonists of the peroxisome proliferator-activated receptor gamma (PPARg) signaling pathway (AID 743191; calls by dose curve; further: potency means the concentration at half of the fitted maximal effect; nearly all actives have a fitted effect of over 30% in size)
In short: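 GeneBLAzer PPARg UAS-bla HEK293H cells carrying a UAS-driven beta-lactamase reporter were plated at 3000 cells/well, preincubated 5 h at 37C, then given compound for 17 h at 37C; LiveBLAzer B/G FRET substrate was read after 1 h at room temperature.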

| Structure (SMILES) | Potency [1] | Potency [2] | Potency [3] | Potency [4] | Potency [5] | Potency [6] | Potency [7] | Potency [8] | Potency [9] | Potency [10] | Potency [11] | Potency [12] | Potency [13] | Potency [14] | Potency [15] | Potency [16] | Potency [17] | Potency [18] | Potency [19] |
| --- | --- | --- | --- | --- | --- | --- | --- | --- | --- | --- | --- | --- | --- | --- | --- | --- | --- | --- | --- |
| CCCCCCCCOc1ccccc1C(=O)Nc1ccc(C(=O)OCC[N+](C)(CC)CC)cc1 | inactive | inactive | inactive | 29.8 µM (active) | 26.6 µM (active) | inactive | inactive | inactive | inactive | – | – | – | – | – | – | – | – | – | – |
| C[n+]1cc2c3c(ccc2c2ccc4cc5c(cc4c21)OCO5)OCO3 | 21.1 µM (active) | 6.68 µM (active) | 10.6 µM (active) | – | 1.46 µM (active) | – | 1.46 µM (active) | inactive | – | 1.3 µM (active) | 1.84 µM (active) | 2.59 µM (active) | 1.46 µM (active) | – | – | – | – | – | – |
| Cc1cc(CCN2CCN(c3nsc4ccccc34)CC2)cc2c1NC(=O)CC2(C)C | 24.3 µM (active) | inactive | 27.3 µM (active) | 21.7 µM (active) | 21.9 µM (active) | – | 21.9 µM (active) | – | – | 19.5 µM (active) | 19.5 µM (active) | 19.5 µM (active) | 38.9 µM (active) | – | – | – | – | – | – |
| [Cl][Bi]([Cl])([c]1ccccc1)([c]1ccccc1)[c]1ccccc1 | 7.65 µM (active) | inactive | 19.2 µM (active) | 5.42 µM (active) | 5.46 µM (active) | – | 5.46 µM (active) | – | – | 3.45 µM (active) | 4.87 µM (active) | – | – | – | – | – | – | – | – |
| CCCCCCCC/C=C/CCCCCCCC1=NCCN1CCO | 48.6 µM (active) | inactive | inactive | 24.3 µM (active) | 30.9 µM (active) | 54.9 µM (active) | 21.9 µM (active) | – | – | 43.6 µM (active) | 49 µM (active) | – | – | – | – | – | – | – | – |
| CC(C)(C)C(=O)OCOC(=O)C1N2C(=O)CC2S(=O)(=O)C1(C)C (stereo not drawn) | inactive | inactive | inactive | – | – | – | inactive | inactive | – | inactive | inactive | 2.11 µM (active) | – | inactive | inactive | – | – | – | – |
| CCN(Cc1cccnc1)C(=O)c1cccc(Cl)c1[C@]1(C)C(=O)N(Cc2ccc(OC)cc2OC)c2ccc(Cl)cc21 | 16.1 µM (active) | inactive | 11.4 µM (active) | – | 4.08 µM (active) | – | 3.63 µM (active) | – | 45.8 µM (active) | – | 5.13 µM (active) | – | 11.5 µM (active) | inactive | – | – | – | – | – |
| O=C(Nc1cccc(Cl)c1)OCC#CCCl | 24.3 µM (active) | inactive | 27.3 µM (active) | 54.5 µM (active) | 38.9 µM (active) | – | – | – | – | 24.5 µM (active) | – | 11 µM (active) | – | 19.5 µM (active) | – | – | – | – | – |
| [O-][n+]1ccccc1SSc1cccc[n+]1[O-] | 0.188 µM (active) | inactive | – | – | 0.13 µM (active) | – | 0.326 µM (active) | – | – | inactive | 0.206 µM (active) | – | 0.206 µM (active) | – | inactive | 0.674 µM (active) | 3.66 µM (active) | – | – |
| O=C1CCCc2c1cc1ccc3cccc4ccc2c1c34 | inactive | 69.4 µM (active) | inactive | inactive | – | – | – | – | 19.7 µM (active) | inactive | inactive | – | inactive | – | 49.6 µM (active) | – | – | inactive | – |
| O=c1[nH]sc2ccccc12 | 24.3 µM (active) | inactive | 68.6 µM (active) | 30.6 µM (active) | 17.4 µM (active) | – | 49 µM (active) | – | inactive | – | 17.4 µM (active) | – | 49 µM (active) | 54.9 µM (active) | – | – | – | – | – |
| CC(C)c1ccc2c(c1)CC[C@H]1[C@](C)(CN)CCC[C@]21C | 24.3 µM (active) | inactive | 54.5 µM (active) | 6.86 µM (active) | 11 µM (active) | – | 12.3 µM (active) | – | – | 11 µM (active) | 21.9 µM (active) | – | 54.9 µM (active) | 19.5 µM (active) | – | – | – | 49 µM (active) | – |
| CCCCC(CC)CN=C(N)NC(N)=NCCCCCCN=C(N)NC(N)=NCC(CC)CCCC (stereo not drawn) | 26.6 µM (active) | inactive | 21.1 µM (active) | – | 6.68 µM (active) | – | 13.3 µM (active) | – | – | 11.9 µM (active) | 8.41 µM (active) | – | 21.1 µM (active) | 23.7 µM (active) | – | – | – | – | – |
| CCCCCCCCn1sc(Cl)c(Cl)c1=O | 5.45 µM (active) | inactive | – | – | 3.09 µM (active) | 43.6 µM (active) | 4.36 µM (active) | – | – | 21.9 µM (active) | 3.89 µM (active) | – | 9.77 µM (active) | – | – | inactive | – | – | 49 µM (active) |
